Reference: ChEMBL document CHEMBL4513216, “Probing the Open Global Health Chemical Diversity Library for Multistage-Active Starting Points for Next-Generation Antimalarials” (ACS Infect Dis, 2020)
The campaign covered roughly 68,000 compounds. About 2,700 (4%) showed an effect of 50% or more. The full list was thinned out, with strong results kept by preference.

System: Plasmodium berghei
Test: Screen against P. berghei liver stage (PbLuc), transformed with Luciferase, at 2uM
Format: functional, HepG2
Details: tested at 2 uM

Row | Compound | INHIBITION
1 | Cc1cnc(N2CCC3(CCCN3C(=O)c3ccco3)CC2)nc1 | 26.01%
2 | Cc1cnc(N2CC[C@@H]3O[C@@H](COCc4ccccn4)CC[C@@H]32)nc1 | -7.26%
3 | CC(C)c1ccc(OCCC(=O)N2CCC(C(N)=O)CC2)cc1 | 3.33%
4 | O=C(NCc1ccc(Cl)s1)c1cc(CN2CCCC(O)C2)on1 (centres undefined) | 4.38%
5 | CCOCC1CN(C(=O)c2ccco2)Cc2cnn(CC)c21 (centres undefined) | 16.87%
6 | CC(C)C(=O)N1CC[C@H]2N(C)CC[C@@]2(C(=O)Nc2ccccc2)CC1 | 17.69%
7 | OCC1(Cc2cccc(Cl)c2)CCCN(c2ncccn2)C1 (centres undefined) | -16.17%
8 | CCOCC(O)CN1CCN(C(=O)c2cc(Cl)ccc2F)CC1 (centres undefined) | 15.08%
9 | O=C(c1ccon1)N1CCN(c2ccncc2Cl)CC1 | 39.5%
10 | NS(=O)(=O)c1ccc(F)c(C(=O)NCCSc2ccccn2)c1 | 32.97%
11 | CN(Cc1cn2c(n1)CN(Cc1ccc(F)cc1)CC2)Cc1ccco1 | 9.98%
12 | Cc1ccc2[nH]c(CN(C)c3cc(CN)nc(C)n3)nc2c1 | 60.18%
13 | OCCn1nccc1C1CCN(CCOc2ccccc2)CC1 | 39.72%
14 | CCCS(=O)(=O)NCc1nc(C)cc(N2CCCC2)n1 | 15.84%
15 | Cc1csc(C(=O)N2CCC3(CC(N(C)c4ccncn4)C3)C2)c1 (centres undefined) | -18.68%
16 | CCN(Cc1cnn(C)c1)C[C@H]1CC[C@@H](Cc2ccc(CO)cc2)O1 | 36.78%
17 | CC(C)OCc1cccc(NC(=O)N(C)Cc2ncnn2C)c1 | 31.51%
18 | Clc1ccc(COCC2CCN(Cc3ccccn3)CC2)cc1 | -7.16%
19 | Cc1cnn(CC2CCCN2c2ncnc3ccsc23)c1 (centres undefined) | 53.33%
20 | COCC(=O)N1CCN(C(=O)CCc2ccsc2)CC1 | 67.28%
21 | CN1C(=O)C2(CCCN(C(=O)c3cccnc3O)C2)c2ccccc21 (centres undefined) | -23.27%
22 | COc1ccc(NC(=O)N2CCCC2c2ccco2)cc1OC (centres undefined) | -28.88%
23 | COc1ccc(CC(=O)N2CCCN(c3ccc(C#N)cc3)CC2)cc1 | -28.34%
24 | CNc1cc(C2CCCN2C(=O)CCc2ccccc2F)ccn1 (centres undefined) | -34.8%
25 | CN(Cc1nc(COc2ccccc2)no1)CC1Cc2ccccc2O1 (centres undefined) | 8.03%
26 | Cc1sc2nc(CCN)nc(N3CCN(S(C)(=O)=O)CC3)c2c1C | 20.77%

Row | Compound | INHIBITION
27 | CC(C)CN1CCC2(C=C(C(=O)NC3CC3)c3ccccc32)CC1 | -14.63%
28 | COCCN(C)CC(=O)N1C[C@@H](NC(C)=O)[C@H](c2ccc(OC)cc2)C1 | 53.13%
29 | COCCN1CC[C@]2(CN(C(=O)c3ccc[nH]3)C[C@H]2C)C1=O | 16.21%
30 | CC(Cn1cccn1)NC(=O)NCCc1cccs1 (centres undefined) | -26.87%
31 | Cc1nnc(CN(Cc2ccc(Cl)c(Cl)c2)C(C)C)o1 | 55.36%
32 | Cc1cccc(NC(=O)c2ccc(-n3cncn3)nn2)n1 | 55.73%
33 | O=C(c1ccc2ccccc2c1)C1CCCN(C(=O)Cn2cnnn2)C1 (centres undefined) | 56.38%
34 | CCc1nc(CN2CCOC(Cn3cncn3)C2)no1 (centres undefined) | 55.7%
35 | CN(Cc1nc(Cc2ccccc2F)no1)CC1Cc2ccccc2O1 (centres undefined) | 60.9%
36 | c1ccn(Cc2nnc3n2CCCN(Cc2ccoc2)C3)c1 | 18.31%
37 | c1cncc(COCc2nnc3n2CCN(Cc2ccco2)C3)c1 | -8.22%
38 | CN1CCOC[C@H]1c1nc(-c2cccnc2)c[nH]1 | 5.77%
39 | CCn1cnnc1C1CCN(C(=O)c2ccoc2C)CC1 | 70.27%
40 | C[C@@H]1CN(Cc2ccc(-c3ccncc3)cc2F)CC(C(N)=O)O1 (some centres undefined) | -11.35%
41 | NCC1CCC(C(NC(=O)c2ccccn2)c2ccccn2)CC1 (centres undefined) | 8.1%
42 | NC(=O)C1(Cc2ccc(-c3ccccc3)cc2)CCNC1 (centres undefined) | 9.18%
43 | CN1CCN(C(=O)C2(S(C)(=O)=O)CCCC2)Cc2ccccc21 | -21.76%
44 | CC(C)(C)c1cnc(CN2C(=O)CC3(CCSC3)C2=O)o1 (centres undefined) | 53.99%
45 | Cc1ccccc1OCC(=O)NCC(c1ccc(N(C)C)cc1)N(C)C (centres undefined) | 36.6%
46 | COc1cccc(Nc2nc(-c3ccncc3)nc3c2CNCC3)c1 | 12.6%
47 | CC(CC(=O)Nc1ncn(CC(=O)N2CCCCCC2)n1)C1CC1 (centres undefined) | 34.73%
48 | Cc1cc(O)n(-c2ccccc2Cl)c(=O)c1C#N | 3.1%
49 | CC(C)c1cc(NC(CO)CO)n2nccc2n1 | 20.14%
50 | c1cnc(-c2noc(C3CN(Cc4ccc5c(c4)CCO5)C3)n2)nc1 | -17.26%
51 | COc1ccc(C(=O)C2CCCN(c3cc(OC)ncn3)C2)c(C)c1 (centres undefined) | 60%
52 | Cc1ccc(-c2cc(CN3CCCC(Cn4cncn4)C3)on2)cc1 (centres undefined) | -23.18%

Row | Compound | INHIBITION
53 | N#Cc1cc(F)ccc1Cn1cncn1 | -14.79%
54 | Cn1ccnc(Sc2ccccc2)c1=O | 50.53%
55 | Cc1nc2c(c(N3CCC4(CCCNC4=O)C3)n1)CCC2 (centres undefined) | 27.85%
56 | Cc1nn(Cc2ccc(C(=O)NCCCN3CCCC3=O)o2)c(C)c1Cl | 26.37%
57 | O=C(NCCn1ccnc1)N1CCN(Cc2cccnc2)CC1 | 58.96%
58 | O=C(c1cnc(-c2ncccn2)s1)N1CCCC(n2cccn2)C1 (centres undefined) | 5.09%
59 | CCN1CCC(CNC(=O)C2(c3ccc(F)cc3)CC2)C1 (centres undefined) | 20.41%
60 | OCCN1CC2(CCN(c3ccccc3)C2)C1 | -55.62%
61 | O=C(c1ccc[nH]1)N1CCCC2(CCN(c3ccsc3)C2=O)C1 (centres undefined) | 26.92%
62 | CCC(C)[C@H](NC(=O)c1ccc(F)cc1-n1cnnn1)C(=O)OC (some centres undefined) | 24.67%
63 | CCOc1c(OC)cc(C=Cc2ncc(C(=O)NC)s2)cc1OC | 39.56%
64 | CCC(CC)NC(=O)c1ccc2c(c1)C(c1nc[nH]n1)CN2S(C)(=O)=O (centres undefined) | 36.34%
65 | CCc1ccc(-c2cn3c(C(=O)NCC(C)C(=O)NC)csc3n2)cc1 (centres undefined) | 8.54%
66 | c1ncc(Nc2nccc(C3CCCCN3CC3CCCCC3)n2)cn1 (centres undefined) | -8.23%
67 | Cc1noc(C)c1CN1CC[C@@H]2O[C@@H](COCC(C)C)CC[C@@H]21 | 13.87%
68 | Cc1ccc(CC(=O)N2CCCCC2c2nc(C)cs2)cn1 (centres undefined) | -39.92%
69 | Cc1nc2c(cc1C(=O)O)CCN(CC1CC1)CC2 | -14.21%
70 | CC(C)c1ccc(-n2cc(O)c(C(=O)O)n2)cc1 | 23.16%
71 | CCN(CC1CN(CC2CCC2)CCO1)c1cccnn1 (centres undefined) | 47.61%
72 | CC(=O)NCCC1CCCCN1S(=O)(=O)c1cccc(C#N)c1 (centres undefined) | -7.53%
73 | Cc1ccc(S(=O)(=O)Nc2ccc(-n3nnn(C)c3=O)cc2)cc1 | -2.66%
74 | O=C1NC2(CCN(Cc3cccnc3)CC2)CC1c1cccnc1 (centres undefined) | -22.79%
75 | CC(=O)N1CC(=O)N(c2cnn(C)c2)CC12CCN(CC1CC1)C2 (centres undefined) | -7.82%
76 | CCC1CN(CC(=O)N2CCC2)CCN1CCOC (centres undefined) | 24.15%
77 | COc1cc(CN2CCCC2)ccc1Oc1ncccc1C(F)(F)F | 43.1%
78 | O=C(O)CN1CCC(F)(F)C2(CCN(c3ccccc3)C2)C1 (centres undefined) | -21.78%

Row | Compound | INHIBITION
79 | CCc1nccn1CCCNC(=O)CN1CCN(c2ncccn2)CC1 | 52.57%
80 | O=C(c1ccc(F)cc1F)N1C[C@@H](O)[C@H](N2CCOCC2)C1 | 13.51%
81 | O=C(c1ccco1)N1C[C@@H]2OCCN(c3ncccn3)[C@@H]2C1 | 41.73%
82 | CN(CCCNC(=O)N1CCCC1c1ccsc1)c1ccccn1 (centres undefined) | 63.95%
83 | COc1cc(C)ccc1C(=O)N1CCC2(CCC(=O)N(C(C)C)C2)CC1 | -4.62%
84 | CCn1ncc(C(=O)NCCc2nc(-c3ccncc3)n[nH]2)c1C | 9.61%
85 | COc1ccccc1OCc1cc(C(=O)N2CCC(NC(C)=O)C2)n[nH]1 (centres undefined) | -49.85%
86 | CS(=O)(=O)c1cc(Cl)cnc1C1CCN(C(=O)C2CC2)CC1 | -14.56%
87 | Cc1cc2c(cc1Cl)C=CC1(CCN(CC(=O)N3CCOCC3)CC1)O2 | -4.78%
88 | O=C1N(Cc2ccccn2)C[C@H]2CN(C3CCOCC3)CCN12 | -8.59%
89 | OC(COCc1ccco1)CSc1nnc2ccccn12 (centres undefined) | 76.82%
90 | O=C(CN1C=Nc2ccccc2S1(=O)=O)NCc1ccccc1 | 33.61%
91 | COc1ncccc1CNC(=O)c1ccco1 | 51.46%
92 | Cc1ccc(NC(=O)CNC(C)CN2CCOCC2)c(F)c1 (centres undefined) | 21.24%
93 | Cc1ccsc1CN(CCN(C)C)C(=O)C1=NNC(=O)CC1 | -1.87%
94 | CC(CCNC(=O)NCCNc1cnccn1)c1ccccc1 (centres undefined) | -24.05%
95 | Cc1nccc(C(=O)N2CCCN(Cc3cnn(C(C)C)c3)CC2)n1 | 16.6%
96 | O=C(C1CCOCC1)N1C[C@@H]2CC[C@H]1CN(C1Cc3ccccc3C1)C2 | 27.33%
97 | CN(Cc1cnc(N)nc1)C(=O)c1coc(COc2cccc(F)c2)n1 | 51.31%
98 | CCC(=O)N1CCC2(CC1)CC(N1CCOCC1)c1cc(C)ccc12 (centres undefined) | 48.17%
99 | Cc1ccc(Sc2nccn(C)c2=O)cc1 | -2.44%
100 | CC(O)C1CCN(C(=O)Nc2nc(-c3ccccc3)ns2)CC1 (centres undefined) | -65.84%
101 | COc1ccc(N2CCC(N3C[C@H](NC(C)=O)[C@@H](C(C)C)C3)CC2)cc1 | 55.36%
102 | CC(C)c1n[nH]c(C(=O)Nc2ccncc2)c1Br | 29.37%
103 | Nc1nccnc1C1CN(C(=O)c2cnc(C3CC3)nc2)CCO1 (centres undefined) | 39.9%
104 | Cc1cc(=O)[nH]c(SCC(=O)N(C)CC2Cc3ccccc3CN2C)n1 (centres undefined) | -15.36%
